Reference: PubChem BioAssay AID463173 (ICCB-Longwood Screening Facility, Harvard Medical School, 2010)
Out of some 52,000 compounds screened, about 4,300 (8.3%) were called active. Rule as the data show it: active = survival mostly below about 52% (no sharp cut-off); inactive = mostly above about 56%. Only a selection was taken, and actives are over-represented in it overall.

What follows are compounds tested on DeltatarO mutant (assay: S. aureus survival, RN4220 and DeltatarO strains – OD600, teichoic acid synthesis inhibitors, primary screen (AID 463173)). Conditions: S. aureus RN4220 wild type/DeltatarO growth, OD600, 18 h, stronger effect = lower value, screened at 18.75 µg/mL (by protocol).

Row | Structure (SMILES) | survival
1 | COc1ccc(/C=C(/C#N)c2nc(-c3ccc(-c4ccccc4)cc3)cs2)cc1 | 73% (inactive)
2 | CC(C)(C)c1cc(C(C)(C)C)c2oc(=O)c(-c3nc4ccccc4[nH]3)cc2c1 | 69% (inactive)
3 | COc1cccc(NC(=O)c2sc3nc(C)c(C(=O)Nc4ccc(C)cc4C)c(-c4ccco4)c3c2N)c1 | 79% (inactive)
4 | Cc1cccc(N2C(=O)C(CC(=O)Nc3cccc(F)c3)N(CCc3ccncc3)C2=O)c1 (stereo unspecified) | 75% (inactive)
5 | CCc1cccc(C)c1NC(=O)CN1CCCN(Cc2ccc(C)cc2)S1(=O)=O | 8% (active)
6 | O=C(NCc1ccc2c(c1)OCO2)c1ccc2c(c1)N(Cc1ccccc1)C(=O)c1ccccc1S2=O (stereo unspecified) | 83% (inactive)
7 | O=C(CSc1nc2c(oc3ccccc32)c(=O)[nH]1)Nc1cccc(Cl)c1 | 37% (active)
8 | O=C(c1ccco1)N1CCN(c2ncnc3sc4c(c23)CCC4)CC1 | 36% (active)
9 | CCCOc1ccc(C(=O)Nc2sc3c(c2C(=O)OCC)CCCCC3)cc1 | 24% (active)
10 | O=C(CNC(=O)c1ccc(Cl)cc1)OCc1cc(=O)n2ccsc2n1 | 72% (inactive)
11 | CN(C)S(=O)(=O)c1ccc2c(c1)nnn2CCNC(=O)Nc1ccc(Br)cc1 | 83% (inactive)
12 | Cc1ccccc1CS(=O)(=O)Cc1ccc(C(=O)NCc2ccc(F)cc2)o1 | 47% (active)
13 | N#C/C(=C/c1ccc(-c2ccc(Cl)c(C(=O)O)c2)o1)C(=O)NC1CCCC1 | 96% (inactive)
14 | Cn1c2c(c(=O)n(C)c1=O)C(c1ccccc1[N+](=O)[O-])CC(=O)N2 (stereo unspecified) | 93% (inactive)
15 | O=C(c1ccco1)N1CCN(Cc2cccc(Br)c2)CC1 | 95% (inactive)
16 | Cc1ccc(S(=O)(=O)NNC(=S)NCC2CCCO2)cc1 (stereo unspecified) | 69% (inactive)
17 | CCc1ccc(-n2c(=O)c3c4c(sc3n(Cc3ccc(C)cc3)c2=O)CCC4)cc1 | 132% (inactive)
18 | Cc1nc2ccccc2n1CCc1nc2c3ccccc3nc(SCC(=O)Nc3ccc(Br)cc3F)n2n1 | 98% (inactive)
19 | Cc1ccc(-n2ncc(C(=O)N3CCN(c4ccccn4)CC3)c2C2CCN(C(=O)OC(C)(C)C)CC2)cc1 | 81% (inactive)
20 | O=C(CCSCc1cccc(Cl)c1)NCc1ccc(F)cc1Cl | 102% (inactive)
21 | Cc1nn(C(C)(C)C)c(OC(=O)C(C)(C)C)c1Sc1ccccc1 | -10% (active)

Row | Structure (SMILES) | survival
22 | CC(C)NC(=O)c1nn(C)c2c1CS(=O)(=O)c1ccccc1-2 | 51% (active)
23 | COc1ccc(CC(=O)Nc2ccc(-c3nc4ccccc4s3)c(C)c2)cc1OC | 37% (active)
24 | COc1ccc(C(=O)N2CCC(C(=O)O)CC2)cc1 | 97% (inactive)
25 | CC(=O)c1ccc(N2CCN(c3ncnc4c3c(-c3ccccc3)cn4-c3ccc(Cl)cc3)CC2)cc1 | 91% (inactive)
26 | COc1ccccc1Cn1c(C2CC(=O)N(c3ccccc3OC)C2)nc2ccccc21 (stereo unspecified) | 49% (inactive)
27 | CCc1ccc(CNC(=O)c2cc3c(=O)n(Cc4cccs4)ccc3nc2C)cc1 | 32% (active)
28 | CCc1ccc(-n2c(SCC(=O)NC(C)CC)nc3n[nH]c(C)c3c2=N)cc1 (stereo unspecified) | 122% (inactive)
29 | O=C(COCc1cc(-c2ccco2)on1)Nc1cc(Cl)ccc1O | 0% (active)
30 | O=C(O)CCSc1nc2ccccc2o1 | 87% (inactive)
31 | Cc1ccc(NC(=O)Cn2cc3c(n2)CCCC3)cc1Cl | 87% (inactive)
32 | Cc1cccc(NS(=O)(=O)c2ccc3c(c2)CC(C)N3C(=O)C2CCC2)c1C (stereo unspecified) | 78% (inactive)
33 | COc1ccc(C2C(=O)N(C3CCCCCC3)CC(=O)N2Cc2ccc(C)cc2)cc1 (stereo unspecified) | 60% (inactive)
34 | COc1cccc(-n2c(C)nc3c(cnn3-c3ccc(C)c(C)c3)c2=O)c1 | 50% (active)
35 | CCOC(=O)c1c(C)[nH]c(CCC(=O)NCc2cccc(C)c2)c1C | 70% (inactive)
36 | O=C(Nc1ccc(Cl)cc1Cl)c1cc(S(=O)(=O)N2CCN(c3ccccc3F)CC2)ccc1F | 102% (inactive)
37 | CCOc1ccc(NC(=O)c2cc3sc(Cl)cc3n2CC)cc1 | 84% (inactive)
38 | COc1ccc(Br)cc1CNC(=O)CCSCc1ccc(Cl)cc1 | 73% (inactive)
39 | Cc1nc(Nc2ccc(Cl)cc2)cc(-c2ccccc2)n1 | -4% (active)
40 | Oc1c(Br)cc(Br)cc1-c1nc2ccccc2s1 | 126% (inactive)
41 | Cc1ccc(Cn2c(C(=O)O)c(CNCc3ccc(C)o3)c3ccc(C)cc32)cc1 | 52% (inactive)
42 | CCOc1ccc(CCNC(=O)Cn2ncn3c(cc4ccccc43)c2=O)cc1OCC | 85% (inactive)

Row | Structure (SMILES) | survival
43 | CCN1C(=O)C2(c3ccccc31)c1c(oc3ccccc3c1=O)C(=O)N2CCOC (stereo unspecified) | 67% (inactive)
44 | Cc1cccc(CNC(=O)c2ccc3nc(Cc4ccccc4)oc3c2)c1 | 124% (inactive)
45 | Cc1ccc(N(C)S(=O)(=O)c2nnc(NC(=O)c3ccco3)s2)cc1 | 57% (inactive)
46 | CSc1ncc(Cl)c(C(=O)Nc2ccc(S(=O)(=O)N3CCC(C)CC3)cc2)n1 | 62% (inactive)
47 | CCN1CCN(Cc2nc3cc(NC(=O)c4ccccc4[N+](=O)[O-])ccc3n2CC)CC1 | 78% (inactive)
48 | CCN1CCN(CCCNC(=O)c2cc3c(=O)n(CC)c4ccccc4c3s2)CC1 | 97% (inactive)
49 | COc1cccc(NC(=O)CSc2nnc3scc(-c4ccc(Cl)cc4)n23)c1 | 52% (inactive)
50 | CC1=CC(C)C(/C=N/O)C(C)C1 (stereo unspecified) | 94% (inactive)
51 | COc1ccc(NC(=O)c2sc3nc4n(c(=O)c3c2C)CCC4)cc1Cl | 108% (inactive)
52 | Cc1cccc(-n2c(SCC(=O)Nc3ccc(C)c(C)c3)nc3n[nH]c(C)c3c2=N)c1 | 87% (inactive)
53 | N#Cc1ccccc1NC(=O)CSc1ncn[nH]1 | 164% (inactive)
54 | COc1cccc(C(=O)NCCSc2c(-c3ccc(F)cc3)[nH]c3ccccc23)c1OC | 52% (inactive)
55 | Cn1c(NN)nc2c(c1=O)C1(CCCC1)Cc1ccccc1-2 | 59% (inactive)
56 | Cc1cccc(-c2noc(-c3ccccc3OCC(=O)Nc3ccccc3[N+](=O)[O-])n2)c1 | 94% (inactive)
57 | COc1ccc(N2CC(NC(=O)C3CC3)CC2=O)cc1OC (stereo unspecified) | 73% (inactive)
58 | C=CCn1c(C(=O)OCC)cc2oc(C)cc21 | 119% (inactive)
59 | Cc1cccc(C(c2sc3nc(-c4ccco4)nn3c2O)N2CCN(c3ccccc3F)CC2)c1 (stereo unspecified) | 67% (inactive)
60 | O=C(COCc1cc(-c2cccs2)on1)Nc1cccc(Cl)c1Cl | 75% (inactive)
61 | Cc1cccc(C)c1NC(=O)c1nc(S(C)(=O)=O)ncc1N(Cc1ccc(C(C)(C)C)cc1)Cc1ccco1 | 49% (inactive)
